Assay results from PubChem BioAssay (EPA / NIEHS).
Records with an inconclusive call do not appear. Calls of active or inactive are those of the source. How the source made its calls: active means hit-call score of the fitted dose curve at least 0.9, where 1 is the maximum; inconclusive means response in the unintended direction; inactive means score below 0.9.

Test system: not listed separately
Test: CCTE_Mundy_HCI_iCellGluta_NOG_NeuronCount: CCTE's Neurite Outgrowth Assay in iCellGluta cells for Neuron Count, Mundy Lab (AID 2284340);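 further: cells fixed about 48 h after compound addition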
Procedure, shortened: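 Neuron count read by automated high-content imaging of Hoechst 33342 and betaIII-tubulin/Alexa Fluor-488 labelling in human iPSC glutamatergic neurons. Activity fitted relative to DMSO.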
With `CCCCOC(=O)c1ccccc1C(=O)OCc1ccccc1` the outcome was “inactive”. With `CNC(=O)Oc1cccc2c1OC(C)(C)C2` the outcome was “inactive”. In the case of `CC(C)COC(=O)c1ccccc1C(=O)OCC(C)C`, the outcome is reported as “inactive”. In the case of `CCC[CH2][Sn]([Cl])([CH2]CCC)[CH2]CCC`, the AC50 is reported as 0.257 µM (active). For `COP(=S)(OC)SCN1C(=O)c2ccccc2C1=O`, the AC50 was 80.7 µM (active). With `CN(C)[C@@H]1C(=O)C(C(N)=O)=C(O)[C@@]2(O)C(=O)C3=C(O)c4c(O)cccc4[C@@](C)(O)[C@H]3C[C@@H]12` the outcome was “inactive”. With `[O-][Cl+]O` the outcome was “inactive”. For `COC(=O)Nc1nc2ccccc2[nH]1`, the outcome was “inactive”.

Test system: not listed separately
Test: CCTE_Mundy_HCI_iCellGluta_NOG_NeuriteCount: CCTE's Neurite Outgrowth Assay in iCellGluta cells for Neurite Count, Mundy Lab (AID 2284342);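 further: chemical exposure about 48 hours starting 2 hours after plating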
With `CCCCOC(=O)c1ccccc1C(=O)OCc1ccccc1` the outcome was “inactive”. In the case of `CNC(=O)Oc1cccc2c1OC(C)(C)C2`, the outcome is reported as “inactive”. For `CC(C)COC(=O)c1ccccc1C(=O)OCC(C)C`, the outcome was “inactive”. With `CCC[CH2][Sn]([Cl])([CH2]CCC)[CH2]CCC` the AC50 was 0.183 µM (active). With `COP(=S)(OC)SCN1C(=O)c2ccccc2C1=O` the AC50 was 83.8 µM (active). In the case of `CN(C)[C@@H]1C(=O)C(C(N)=O)=C(O)[C@@]2(O)C(=O)C3=C(O)c4c(O)cccc4[C@@](C)(O)[C@H]3C[C@@H]12`, the outcome is reported as “inactive”. With `[O-][Cl+]O` the outcome was “inactive”. With `COC(=O)Nc1nc2ccccc2[nH]1` the outcome was “inactive”.

Test system: SERPINA7 (gene 6906)
Test: CCTE_GLTED_hTBG: CCTE's human Thyroxine-binding Globulin (TBG) Inhibition Assay, Great Lakes Toxicology and Ecology Division (GLTED) Lab (AID 2284343);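 further: active chemicals lower fluorescence versus DMSO baseline by displacing probe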
Procedure, shortened: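 Steps: combine TBG with chemical; incubate 2 hours so that disruptors release ANSA; record fluorescence (380 ex, 475 em). Loss of signal was fitted against DMSO controls.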
With `CCCCOC(=O)c1ccccc1C(=O)OCc1ccccc1` the AC50 was 2.23 µM (active). For `Nc1cc(Cl)cc(C(=O)O)c1Cl`, the outcome was “inactive”. With `Nc1ccc(N=Nc2ccccc2)cc1` the AC50 was 20.9 µM (active). With `CCCCCOC(=O)c1ccccc1C(=O)OCCCCC` the AC50 was 7.46 µM (active). For `CC(C)COC(=O)c1ccccc1C(=O)OCC(C)C`, the AC50 was 16.1 µM (active). With `Brc1ccc(Oc2ccccc2)cc1` the AC50 was 45.4 µM (active). With `[Cl-].[Cl-].[Hg+2]` the AC50 was 27.6 µM (active). For `O=[N+]([O-])c1ccc(Oc2ccc(Cl)cc2Cl)cc1`, the AC50 was 5.39 µM (active). For `Cc1cc(N=Nc2ccccc2C)ccc1N`, the AC50 was 4.38 µM (active). In the case of `COP(=S)(OC)SCN1C(=O)c2ccccc2C1=O`, the AC50 is reported as 37.5 µM (active). With `O=C(Nc1ccccc1)c1ccccc1I` the AC50 was 15.7 µM (active). With `c1ccc(NNc2ccccc2)cc1` the AC50 was 39.1 µM (active). In the case of `CC(C)(C)C(O)(CCc1ccc(Cl)cc1)Cn1cncn1` (stereo not drawn), the AC50 is reported as 26.9 µM (active). With `Nc1ccc(Oc2ccc(N)cc2)cc1` the AC50 was 25.3 µM (active). For `CS(=O)(=O)NC(=O)c1cc(Oc2ccc(C(F)(F)F)cc2Cl)ccc1[N+](=O)[O-]`, the AC50 was 16.1 µM (active). With `c1ccc(N=Nc2ccccc2)cc1` the AC50 was 50 µM (active). For `Nc1ccc([N+](=O)[O-])cc1`, the AC50 was 41.4 µM (active).
